Experiment [1] in a line: qHTS assay for measurement of the activity of small molecule inhibitors on Zika virus induced Caspase-3 activity in human iPSC derived neural progenitor cells (hNPCs) (AID 1224857). Note: nearly all actives have a fitted effect of over 65% in size. In short, it runs like this:
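Caspase-3/7 induction by a 6-hour ZIKV infection was quantified with a luminescent Caspase-Glo 3/7 reagent incubated 30 minutes at room temperature. Compounds were preincubated with hNPCs for 1 hour; inhibition was calculated against uninfected and infected control wells.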
A general note: Quantitative high-throughput screening tests each substance at several concentrations.

Experiment [2] is described as follows: qHTS assay for measurement of the activity of small molecule inhibitors on Zika virus induced Caspase-3 activity in human astrocytoma cells (AID 1224859). Put shortly:
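In SNB-19 cells plated at 250 cells/well and grown 16-20 h, compounds were applied 1 h before ZIKV (2 FFU/cell). Six hours later caspase-3/7 luminescence was recorded.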

A short description of experiment [3]: qHTS Screen of the MIPE 4.0 Collection Against Ewings Sarcoma (RDES) (AID 1259252). Note: nearly all actives have a fitted effect of over 35% in size. Note: potency is the fitted concentration of half-maximal effect. In short, it runs like this:
(§1)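 Compound titrations go onto adherent log-phase cells 4 h after seeding, incubate 48 h at 37C, then CellTiter-Glo luminescence reports viability relative to DMSO and cell-free controls.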

Experiment [4] is described as follows: qHTS Screen of the MIPE 4.0 Collection Against Ewings Sarcoma (TC71) (AID 1259253). Note: nearly all actives have a fitted effect of over 40% in size. Note: potency is the fitted concentration of half-maximal effect. Put shortly:
as §1

Experiment [5] is described as follows: qHTS Screen of the MIPE 4.0 Collection Against Ewings Sarcoma (EW8) (AID 1259255). Note: nearly all actives have a fitted effect of over 35% in size. Note: potency is the fitted concentration of half-maximal effect. In short, it runs like this: as §1
The nature of experiment [6]: qHTS Screen of the MIPE 4.0 Collection Against Ewings Sarcoma (TC32) (AID 1259256). Note: nearly all actives have a fitted effect of over 45% in size. Note: potency is the fitted concentration of half-maximal effect. In short, it runs like this:
as §1

Molecules are shown by their SMILES. Inconclusive results are not listed. Activity calls are given as the source filed them. Calls come from the whole dose curve; as a rule, active = well fitted inhibition curve with a large enough effect; inconclusive = small, poorly fitted or top-dose-only effect; inactive = no such curve, though single readings can be large or run the other way.

Turning to `CN(C1CCc2c(c3ccccc3n2CC(=O)O)C1)S(=O)(=O)c1ccc(F)cc1` (stereo unspecified), the Potency entry in experiment [1], in experiment [2], in experiment [3], in experiment [4], in experiment [5] and in experiment [6] was “inactive” each time.

With `O=C(Nc1nc2cccc(-c3ccc(CN4CCS(=O)(=O)CC4)cc3)n2n1)C1CC1`, the Potency entry in experiment [1] and in experiment [2] was “inactive” each time. The Potency was 16.6 µM (active) in experiment [3], 9.35 µM (active) in experiment [4], 9.35 µM (active) in experiment [5] and 8.33 µM (active) in experiment [6].

Take `CN1CCN(Cc2ccc(NC(=O)Nc3ccc(Oc4cc(NC(=O)C5CC5)ncn4)cc3)cc2C(F)(F)F)CC1`: the Potency entry in experiment [1] and in experiment [2] was “inactive” in each case. The Potency in experiment [3] was 0.372 µM (active); in experiment [4], 0.132 µM (active); in experiment [5], 0.372 µM (active); in experiment [6], 0.296 µM (active).

For the compound `CNC(=O)CN1CCC(Oc2cc3c(Nc4cccc(Cl)c4F)ncnc3cc2OC)CC1`, the Potency result in experiment [1] and in experiment [2] was “inactive” in each case. Moreover, the Potency in experiment [3] was 0.0148 µM (active); in experiment [4], 0.0526 µM (active); in experiment [5] it was 0.105 µM (active); in experiment [6], 0.0526 µM (active).

On to `CCCn1c(=O)c2[nH]c(-c3cnn(Cc4cccc(C(F)(F)F)c4)c3)nc2n(CC)c1=O`, for which the Potency entry in experiment [1], in experiment [2], in experiment [3], in experiment [4], in experiment [5] and in experiment [6] was “inactive” throughout.

For the compound `CCCCOc1c(C(=O)c2c(F)cc(C)cc2F)cnc2n[nH]cc12`, the Potency result in experiment [1] and in experiment [2] was “inactive” in each case. Besides, the Potency was 2.96 µM (active) in experiment [3], 2.96 µM (active) in experiment [4], 18.7 µM (active) in experiment [5] and 16.6 µM (active) in experiment [6].

With `CC[C@H]1CN2CCc3cc(OC)c(OC)cc3[C@H]2C[C@@H]1C[C@@H]1NCCc2cc(OC)c(OC)cc21`, the Potency result in experiment [1] and in experiment [2] was “inactive” each time. In addition, the Potency in experiment [3] was 0.0935 µM (active); in experiment [4], 0.059 µM (active); in experiment [5] it was 0.0662 µM (active); in experiment [6], 0.0743 µM (active).

On to `Nc1ccn([C@@H]2O[C@H](CO)[C@H](O)C2(F)F)c(=O)n1`, for which the Potency result in experiment [1] and in experiment [2] was “inactive” in each case. The Potency in experiment [3] was 0.0526 µM (active); in experiment [4] it was 0.0418 µM (active); in experiment [5], 0.0166 µM (active); in experiment [6], 0.0187 µM (active).

On to `COc1cc(C(=O)N2CCC(N3CCN(C)CC3)CC2)ccc1Nc1ncc2c(n1)N(C)c1ccccc1C(=O)N2C`, for which the Potency result in experiment [1] and in experiment [2] was “inactive” in each case. Also, the Potency in experiment [3] was 13.2 µM (active); in experiment [4], 4.69 µM (active); in experiment [5], 9.35 µM (active); in experiment [6] it was 4.18 µM (active).

For `Nc1cccc(-c2cc3c(Oc4cccc(O)c4)ncnc3[nH]2)c1`, the Potency result in experiment [1] and in experiment [2] was “inactive” in each case. For the same compound, the Potency is 2.35 µM (active) in experiment [3], 4.18 µM (active) in experiment [4], 3.32 µM (active) in experiment [5] and 2.96 µM (active) in experiment [6].

In the case of `COc1cccc2c(NCc3ccccc3)nc(-n3c(N)nc4ccccc43)nc12`, the Potency entry in experiment [1] and in experiment [2] was “inactive” each time. Also, the Potency is 8.33 µM (active) in experiment [3], 8.33 µM (active) in experiment [4], 8.33 µM (active) in experiment [5] and 10.5 µM (active) in experiment [6].

In the case of `O=C(CCCCCCC(=O)Nc1ccc([C@H]2O[C@@H](CSc3nc(-c4ccccc4)c(-c4ccccc4)o3)C[C@@H](c3ccc(CO)cc3)O2)cc1)NO`, the Potency result in experiment [1] and in experiment [2] was “inactive” in each case. Moreover, the Potency in experiment [3] was 7.43 µM (active); in experiment [4], 13.2 µM (active); in experiment [5] it was 4.69 µM (active); in experiment [6] it was 13.2 µM (active).

For the compound `CNC(=O)c1ccccc1Nc1nc(Nc2ccc(N3CCOCC3)cc2OC)ncc1Cl`, the Potency result in experiment [1] and in experiment [2] was “inactive” each time. For the same compound, the Potency is 11.8 µM (active) in experiment [3], 1.32 µM (active) in experiment [4], 1.48 µM (active) in experiment [5] and 0.662 µM (active) in experiment [6].

Consider `Cc1cc(C(=O)N2CCN(c3cccc(Cl)c3)CC2)n(-c2ccccc2)n1`, for which the Potency entry in experiment [1], in experiment [2] and in experiment [6] was “inactive” throughout. Further, the Potency in experiment [3] is 0.743 µM (active); in experiment [4], 6.62 µM (active); in experiment [5] it was 1.18 µM (active).

Consider `COc1cc2c(Oc3ccc(NC(=O)C4(C(=O)Nc5ccc(F)cc5)CC4)cc3F)ccnc2cc1OCCCN1CCOCC1`, for which the Potency entry in experiment [1] and in experiment [2] was “inactive” each time. The Potency in experiment [3] is 16.6 µM (active); in experiment [4], 3.32 µM (active); in experiment [5], 1.32 µM (active); in experiment [6] it was 1.66 µM (active).

`CN(C)CC(C)(C)CNc1nn2c(-c3ccccc3)nnc2cc1C1CCC1`: the Potency result in experiment [1] and in experiment [2] was “inactive” each time. For the same compound, the Potency is 0.418 µM (active) in experiment [3], 1.05 µM (active) in experiment [4], 0.469 µM (active) in experiment [5] and 0.469 µM (active) in experiment [6].

For `NCC(=O)Nc1ccc(-n2nc(C(F)(F)F)cc2-c2ccc3c(ccc4ccccc43)c2)cc1`, the Potency result in experiment [1] and in experiment [2] was “inactive” in each case. Further, the Potency in experiment [3] is 20.9 µM (active); in experiment [4] it was 4.18 µM (active); in experiment [5], 18.7 µM (active); in experiment [6] it was 20.9 µM (active).

With `Cc1cc(Nc2ncnc3ccc(-c4ccc(CNCCS(C)(=O)=O)o4)cc23)ccc1Oc1ccn2ncnc2c1`, the Potency result in experiment [1] and in experiment [2] was “inactive” each time. For the same compound, the Potency in experiment [3] was 18.7 µM (active); in experiment [4], 14.8 µM (active); in experiment [5], 16.6 µM (active); in experiment [6], 16.6 µM (active).

`CCCCCCCCCC(=O)N[C@@H](Cc1c[nH]c2ccccc12)C(=O)N[C@H](CC(N)=O)C(=O)N[C@@H](CC(=O)O)C(=O)N[C@@H]1C(=O)NCC(=O)N[C@@H](CCCN)C(=O)N[C@@H](CC(=O)O)C(=O)N[C@H](C)C(=O)N[C@@H](CC(=O)O)C(=O)NCC(=O)N[C@H](CO)C(=O)N[C@@H]([C@@H](C)CC(=O)O)C(=O)N[C@@H](CC(=O)c2ccccc2N)C(=O)O[C@@H]1C`: the Potency entry in experiment [1], in experiment [2], in experiment [3], in experiment [4], in experiment [5] and in experiment [6] was “inactive” throughout.

Turning to `COc1ccc(-n2nc(C(N)=O)c3c2C(=O)N(c2ccc(N4CCCCC4=O)cc2)CC3)cc1`, the Potency entry in experiment [1], in experiment [2], in experiment [3], in experiment [4], in experiment [5] and in experiment [6] was “inactive” throughout.

As to `CCOC(=O)C1=C(C)NC2=C(C(=O)CC(C)(C)C2)C1c1ccc(-c2ccccc2)cc1` (stereo unspecified), the Potency result in experiment [1] and in experiment [2] was “inactive” each time. The Potency was 26.4 µM (active) in experiment [3], 26.4 µM (active) in experiment [4], 29.6 µM (active) in experiment [5] and 23.5 µM (active) in experiment [6].

These data come from PubChem BioAssay (NCATS).
